From the supplement of paper PMC11732987, “Enantioselective OTUD7B fragment discovery through chemoproteomics screening and high-throughput optimisation” (Communications Chemistry, 2025)

Legend:
Experiment in all cases: log2 ratio of Biotin-Ahx-Ub-VS probe labelling (fragment/DMSO); higher = less target engagement (more negative = stronger competition), active = hit call of the paper (q ≤ 0.05, log2 ratio ≤ -1)
Details in all cases: compound concentration: 200 uM; treatment time: 3 h
USP19 = biological target: T1, USP19 (UniProt O94966)
T1 sequence (whole entry): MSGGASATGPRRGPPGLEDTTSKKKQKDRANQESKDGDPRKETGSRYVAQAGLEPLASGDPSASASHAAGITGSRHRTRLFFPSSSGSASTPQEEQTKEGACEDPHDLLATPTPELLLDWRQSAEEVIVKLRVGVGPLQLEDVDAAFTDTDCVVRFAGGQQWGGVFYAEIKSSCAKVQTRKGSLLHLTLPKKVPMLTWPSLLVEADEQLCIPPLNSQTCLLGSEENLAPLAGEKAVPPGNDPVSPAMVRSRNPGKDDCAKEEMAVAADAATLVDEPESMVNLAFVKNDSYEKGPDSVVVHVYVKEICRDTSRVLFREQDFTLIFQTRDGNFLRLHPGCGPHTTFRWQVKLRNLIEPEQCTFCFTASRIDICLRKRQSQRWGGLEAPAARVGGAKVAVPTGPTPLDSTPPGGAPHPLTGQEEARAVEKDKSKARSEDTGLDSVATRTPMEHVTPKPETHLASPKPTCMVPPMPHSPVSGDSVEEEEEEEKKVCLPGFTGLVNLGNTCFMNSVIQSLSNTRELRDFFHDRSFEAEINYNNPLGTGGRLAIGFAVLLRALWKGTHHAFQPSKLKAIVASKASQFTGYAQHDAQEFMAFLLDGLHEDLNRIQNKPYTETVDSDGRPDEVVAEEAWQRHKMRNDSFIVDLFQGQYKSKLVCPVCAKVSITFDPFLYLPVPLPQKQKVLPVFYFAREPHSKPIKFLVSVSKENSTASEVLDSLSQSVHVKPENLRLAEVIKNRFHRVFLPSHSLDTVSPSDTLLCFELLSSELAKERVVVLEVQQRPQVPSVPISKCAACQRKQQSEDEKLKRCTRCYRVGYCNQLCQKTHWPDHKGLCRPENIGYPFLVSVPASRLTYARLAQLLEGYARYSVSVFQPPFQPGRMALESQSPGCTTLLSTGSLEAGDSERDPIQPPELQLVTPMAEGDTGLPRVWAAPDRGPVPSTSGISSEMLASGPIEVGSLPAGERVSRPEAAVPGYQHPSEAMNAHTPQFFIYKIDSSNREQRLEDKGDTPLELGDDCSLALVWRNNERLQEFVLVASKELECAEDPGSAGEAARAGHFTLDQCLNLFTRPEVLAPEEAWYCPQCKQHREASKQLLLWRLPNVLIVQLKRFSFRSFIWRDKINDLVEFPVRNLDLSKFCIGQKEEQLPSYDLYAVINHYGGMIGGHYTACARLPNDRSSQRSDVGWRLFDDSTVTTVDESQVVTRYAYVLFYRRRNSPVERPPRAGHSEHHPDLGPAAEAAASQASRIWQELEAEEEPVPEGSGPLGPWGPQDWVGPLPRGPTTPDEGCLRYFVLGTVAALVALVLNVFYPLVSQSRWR
Method in brief: (§1)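 Average log2 ratios of fragment over vehicle were obtained by unpaired t-test from global-median-normalised Spectronaut label-free quantities. Proteins with ≥2 unique peptides were included. HEK293T lysate (495 µg per sample) was treated in triplicate with fragment at 200 µM or vehicle for 3 h, then with Biotin-Ahx-Ub-VS at 0.5 µM final for 1 h, and labelled DUBs were NeutrAvidin-enriched and run by diaPASEF LC-MS/MS.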

USP22 = biological target: T2, USP22 (UniProt Q9UPT9)
T2 sequence (whole entry): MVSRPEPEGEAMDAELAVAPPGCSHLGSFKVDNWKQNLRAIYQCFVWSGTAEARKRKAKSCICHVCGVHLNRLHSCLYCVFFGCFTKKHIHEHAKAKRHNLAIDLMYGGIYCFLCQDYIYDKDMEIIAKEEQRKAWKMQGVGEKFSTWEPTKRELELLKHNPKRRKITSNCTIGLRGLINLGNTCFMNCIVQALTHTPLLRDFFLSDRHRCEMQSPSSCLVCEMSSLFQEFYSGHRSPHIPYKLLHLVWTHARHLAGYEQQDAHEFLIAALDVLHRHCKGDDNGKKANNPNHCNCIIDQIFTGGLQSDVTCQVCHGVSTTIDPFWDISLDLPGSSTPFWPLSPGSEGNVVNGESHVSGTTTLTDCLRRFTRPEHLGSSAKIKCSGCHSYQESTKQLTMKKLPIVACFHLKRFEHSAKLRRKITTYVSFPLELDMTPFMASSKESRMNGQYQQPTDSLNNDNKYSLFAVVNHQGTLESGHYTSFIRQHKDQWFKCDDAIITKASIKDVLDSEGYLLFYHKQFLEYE
Method in brief: as §1

USP24 = USP24 (UniProt Q9UPU5)
Method in brief: as §1

USP25 = biological target: T3, USP25 (UniProt Q9UHP3)
T3 sequence (whole entry): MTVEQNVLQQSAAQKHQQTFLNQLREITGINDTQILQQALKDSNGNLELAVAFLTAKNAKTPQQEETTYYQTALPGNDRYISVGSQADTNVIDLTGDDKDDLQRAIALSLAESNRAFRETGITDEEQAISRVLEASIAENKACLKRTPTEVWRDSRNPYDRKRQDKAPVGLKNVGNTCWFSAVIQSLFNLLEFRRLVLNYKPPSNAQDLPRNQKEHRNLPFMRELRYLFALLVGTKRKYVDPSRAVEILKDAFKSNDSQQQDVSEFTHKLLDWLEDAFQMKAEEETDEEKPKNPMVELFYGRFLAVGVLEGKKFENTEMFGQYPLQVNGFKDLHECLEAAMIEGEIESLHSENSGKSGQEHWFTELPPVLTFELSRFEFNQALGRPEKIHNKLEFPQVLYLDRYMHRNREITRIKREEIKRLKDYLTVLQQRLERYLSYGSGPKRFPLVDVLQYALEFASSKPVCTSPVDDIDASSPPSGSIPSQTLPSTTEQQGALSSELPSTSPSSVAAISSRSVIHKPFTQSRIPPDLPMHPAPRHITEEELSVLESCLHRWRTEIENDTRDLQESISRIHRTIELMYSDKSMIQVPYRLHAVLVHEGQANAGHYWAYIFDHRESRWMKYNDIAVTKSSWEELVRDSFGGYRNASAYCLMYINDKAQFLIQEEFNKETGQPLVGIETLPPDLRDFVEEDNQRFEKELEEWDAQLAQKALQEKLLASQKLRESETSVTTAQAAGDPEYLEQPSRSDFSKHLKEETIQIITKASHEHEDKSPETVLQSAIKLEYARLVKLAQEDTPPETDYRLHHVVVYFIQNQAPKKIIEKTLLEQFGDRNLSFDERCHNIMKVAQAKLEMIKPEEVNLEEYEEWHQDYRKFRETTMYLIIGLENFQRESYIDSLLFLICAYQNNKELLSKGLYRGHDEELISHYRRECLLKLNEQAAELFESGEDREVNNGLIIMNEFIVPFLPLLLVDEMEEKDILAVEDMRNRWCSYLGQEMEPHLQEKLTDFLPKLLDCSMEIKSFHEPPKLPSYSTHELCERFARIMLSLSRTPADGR
Method in brief: as §1

USP28 = biological target: T4, USP28 (UniProt Q96RU2)
T4 sequence (whole entry): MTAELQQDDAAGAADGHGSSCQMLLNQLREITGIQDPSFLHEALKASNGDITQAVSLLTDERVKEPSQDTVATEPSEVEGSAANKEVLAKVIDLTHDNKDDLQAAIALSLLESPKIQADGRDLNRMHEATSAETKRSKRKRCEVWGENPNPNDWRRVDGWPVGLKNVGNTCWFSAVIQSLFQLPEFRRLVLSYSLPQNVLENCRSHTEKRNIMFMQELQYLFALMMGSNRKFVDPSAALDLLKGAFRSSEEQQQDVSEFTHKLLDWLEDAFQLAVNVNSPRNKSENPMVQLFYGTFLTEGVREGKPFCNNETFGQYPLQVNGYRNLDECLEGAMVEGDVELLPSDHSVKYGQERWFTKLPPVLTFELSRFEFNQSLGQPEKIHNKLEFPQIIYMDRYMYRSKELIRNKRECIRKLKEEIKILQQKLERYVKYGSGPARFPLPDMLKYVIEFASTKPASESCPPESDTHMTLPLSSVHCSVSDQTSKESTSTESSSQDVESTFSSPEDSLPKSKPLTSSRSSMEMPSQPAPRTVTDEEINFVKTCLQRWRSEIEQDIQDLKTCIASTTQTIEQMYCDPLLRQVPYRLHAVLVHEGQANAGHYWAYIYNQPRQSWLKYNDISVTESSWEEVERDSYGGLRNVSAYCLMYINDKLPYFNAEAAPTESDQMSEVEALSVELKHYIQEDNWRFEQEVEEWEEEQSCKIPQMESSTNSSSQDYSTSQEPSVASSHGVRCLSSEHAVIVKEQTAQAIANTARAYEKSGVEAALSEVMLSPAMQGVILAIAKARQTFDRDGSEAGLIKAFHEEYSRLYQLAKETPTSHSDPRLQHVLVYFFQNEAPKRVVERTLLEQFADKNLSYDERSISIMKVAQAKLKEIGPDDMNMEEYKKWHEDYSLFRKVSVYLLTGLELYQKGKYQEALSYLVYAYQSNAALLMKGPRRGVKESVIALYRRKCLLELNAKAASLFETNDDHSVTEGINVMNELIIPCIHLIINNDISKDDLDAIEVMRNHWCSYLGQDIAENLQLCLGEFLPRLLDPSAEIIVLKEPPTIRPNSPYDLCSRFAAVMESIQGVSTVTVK
Method in brief: as §1

Measured: log2 ratio of Biotin-Ahx-Ub-VS probe labelling

USP24, sequence (Q9UPU5 whole entry): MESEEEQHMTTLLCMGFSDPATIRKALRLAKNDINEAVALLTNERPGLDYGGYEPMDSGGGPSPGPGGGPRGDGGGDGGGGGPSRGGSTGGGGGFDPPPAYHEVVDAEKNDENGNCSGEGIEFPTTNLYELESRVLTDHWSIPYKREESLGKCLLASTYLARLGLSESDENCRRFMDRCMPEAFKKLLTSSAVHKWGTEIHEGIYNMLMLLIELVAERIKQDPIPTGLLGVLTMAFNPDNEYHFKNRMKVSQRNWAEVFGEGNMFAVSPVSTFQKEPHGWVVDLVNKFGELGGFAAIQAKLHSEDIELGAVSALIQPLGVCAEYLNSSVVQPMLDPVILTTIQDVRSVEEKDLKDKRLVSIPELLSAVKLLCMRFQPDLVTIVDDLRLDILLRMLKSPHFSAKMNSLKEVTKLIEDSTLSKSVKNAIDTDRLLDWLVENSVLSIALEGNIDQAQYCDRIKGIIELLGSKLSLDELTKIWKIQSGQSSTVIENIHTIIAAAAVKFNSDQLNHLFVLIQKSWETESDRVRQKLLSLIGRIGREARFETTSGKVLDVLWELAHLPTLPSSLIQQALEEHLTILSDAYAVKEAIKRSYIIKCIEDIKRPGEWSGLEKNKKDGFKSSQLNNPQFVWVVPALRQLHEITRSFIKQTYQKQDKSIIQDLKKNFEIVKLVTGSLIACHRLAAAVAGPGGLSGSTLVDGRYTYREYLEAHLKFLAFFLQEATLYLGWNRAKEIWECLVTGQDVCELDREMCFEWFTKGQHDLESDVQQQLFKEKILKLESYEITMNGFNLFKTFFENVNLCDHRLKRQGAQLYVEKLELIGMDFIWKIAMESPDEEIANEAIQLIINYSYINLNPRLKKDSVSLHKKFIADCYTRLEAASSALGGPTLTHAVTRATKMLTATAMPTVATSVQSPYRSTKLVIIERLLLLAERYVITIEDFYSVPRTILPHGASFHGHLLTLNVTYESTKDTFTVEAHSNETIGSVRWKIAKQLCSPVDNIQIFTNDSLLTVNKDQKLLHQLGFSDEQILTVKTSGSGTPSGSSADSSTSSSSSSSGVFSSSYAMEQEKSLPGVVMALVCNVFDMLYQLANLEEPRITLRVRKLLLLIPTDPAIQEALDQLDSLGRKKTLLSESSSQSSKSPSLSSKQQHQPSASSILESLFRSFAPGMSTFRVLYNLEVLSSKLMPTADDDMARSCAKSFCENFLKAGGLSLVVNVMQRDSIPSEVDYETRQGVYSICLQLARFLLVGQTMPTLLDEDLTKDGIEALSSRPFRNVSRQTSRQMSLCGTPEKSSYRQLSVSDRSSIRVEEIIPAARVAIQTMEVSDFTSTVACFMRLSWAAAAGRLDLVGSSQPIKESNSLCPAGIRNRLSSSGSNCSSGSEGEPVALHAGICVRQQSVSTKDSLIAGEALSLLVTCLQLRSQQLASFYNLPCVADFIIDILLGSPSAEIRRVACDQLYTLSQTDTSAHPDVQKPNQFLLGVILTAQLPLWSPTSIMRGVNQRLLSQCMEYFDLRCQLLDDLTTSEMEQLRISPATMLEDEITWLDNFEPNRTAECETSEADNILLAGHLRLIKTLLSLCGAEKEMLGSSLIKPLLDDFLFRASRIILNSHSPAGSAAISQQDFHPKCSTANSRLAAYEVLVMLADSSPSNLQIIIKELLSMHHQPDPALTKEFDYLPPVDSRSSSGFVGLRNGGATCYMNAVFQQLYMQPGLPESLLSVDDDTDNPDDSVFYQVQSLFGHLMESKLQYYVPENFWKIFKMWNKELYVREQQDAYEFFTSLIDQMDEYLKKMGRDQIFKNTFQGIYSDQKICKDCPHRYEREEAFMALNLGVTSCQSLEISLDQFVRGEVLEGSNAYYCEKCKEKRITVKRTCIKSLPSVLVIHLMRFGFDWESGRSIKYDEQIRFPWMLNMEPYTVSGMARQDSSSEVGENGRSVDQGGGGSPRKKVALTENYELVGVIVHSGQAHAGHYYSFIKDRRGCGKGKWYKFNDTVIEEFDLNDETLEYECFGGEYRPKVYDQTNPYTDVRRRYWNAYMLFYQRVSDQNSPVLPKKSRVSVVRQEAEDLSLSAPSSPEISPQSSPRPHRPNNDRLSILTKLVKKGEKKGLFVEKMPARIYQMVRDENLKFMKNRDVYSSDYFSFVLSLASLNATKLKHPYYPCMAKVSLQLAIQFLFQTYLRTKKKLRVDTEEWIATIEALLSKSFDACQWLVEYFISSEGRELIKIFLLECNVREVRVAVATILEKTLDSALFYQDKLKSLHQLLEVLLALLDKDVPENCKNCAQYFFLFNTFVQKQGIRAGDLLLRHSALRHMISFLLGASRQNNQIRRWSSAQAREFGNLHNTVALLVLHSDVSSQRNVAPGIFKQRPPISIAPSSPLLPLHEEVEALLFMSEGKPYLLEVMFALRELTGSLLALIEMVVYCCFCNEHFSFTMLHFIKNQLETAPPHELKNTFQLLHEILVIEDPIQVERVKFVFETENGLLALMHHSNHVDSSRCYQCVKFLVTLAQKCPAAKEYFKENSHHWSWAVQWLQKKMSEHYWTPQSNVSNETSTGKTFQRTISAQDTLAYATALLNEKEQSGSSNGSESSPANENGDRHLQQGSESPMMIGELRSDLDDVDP

CCc1c[nH]c(CNC(=O)CCl)n1.Cl
inactive: USP19 -0.279 | USP22 -0.0631 | USP24 -0.668 | USP25 -0.182 | USP28 -0.44
